Parameters in all cases: scale not given: direction of the effect not stated beside the values
The target of test [1] is Protein translocase subunit SecA (Escherichia coli (strain K12)) (UniProt P10408). As to the kind of experiment: Assay to Identify E. coli SecA ATPase Inhibitors. The format is functional. As to conditions: 30 µM.
Test [2] deals with T1, Ubiquitin-activating enzyme e1, putative (Leishmania donovani (strain BPK282A1)) (UniProt E9BSI1).
T1 sequence (whole entry): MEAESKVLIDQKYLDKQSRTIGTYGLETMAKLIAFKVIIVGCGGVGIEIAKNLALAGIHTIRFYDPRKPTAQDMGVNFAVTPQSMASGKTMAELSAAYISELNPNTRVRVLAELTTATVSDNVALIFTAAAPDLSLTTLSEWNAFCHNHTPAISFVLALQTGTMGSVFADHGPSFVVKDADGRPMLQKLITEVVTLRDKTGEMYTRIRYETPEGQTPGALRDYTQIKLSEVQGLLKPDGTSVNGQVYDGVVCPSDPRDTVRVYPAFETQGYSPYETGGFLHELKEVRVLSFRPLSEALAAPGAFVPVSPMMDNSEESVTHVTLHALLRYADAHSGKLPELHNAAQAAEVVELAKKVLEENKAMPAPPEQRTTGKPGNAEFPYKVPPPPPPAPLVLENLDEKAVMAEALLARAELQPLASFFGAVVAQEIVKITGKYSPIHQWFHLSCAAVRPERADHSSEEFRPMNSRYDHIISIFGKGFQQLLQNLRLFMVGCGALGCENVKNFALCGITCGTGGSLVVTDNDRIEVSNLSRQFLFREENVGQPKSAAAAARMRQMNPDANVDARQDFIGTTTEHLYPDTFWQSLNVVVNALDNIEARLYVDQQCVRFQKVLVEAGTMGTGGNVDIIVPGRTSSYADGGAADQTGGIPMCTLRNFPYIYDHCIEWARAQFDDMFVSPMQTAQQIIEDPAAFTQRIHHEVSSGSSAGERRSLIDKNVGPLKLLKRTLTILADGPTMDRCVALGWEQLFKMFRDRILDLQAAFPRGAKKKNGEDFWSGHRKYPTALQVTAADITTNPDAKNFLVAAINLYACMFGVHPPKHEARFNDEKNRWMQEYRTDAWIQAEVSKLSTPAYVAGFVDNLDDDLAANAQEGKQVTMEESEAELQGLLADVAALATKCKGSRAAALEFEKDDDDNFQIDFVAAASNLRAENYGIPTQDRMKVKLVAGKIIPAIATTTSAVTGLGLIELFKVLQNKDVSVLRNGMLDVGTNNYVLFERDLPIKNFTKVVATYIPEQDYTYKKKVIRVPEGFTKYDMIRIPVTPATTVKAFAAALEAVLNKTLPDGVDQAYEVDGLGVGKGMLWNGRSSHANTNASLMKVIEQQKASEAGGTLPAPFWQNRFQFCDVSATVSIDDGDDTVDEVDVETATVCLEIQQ
As to the kind of experiment: Leishmania donovani Ubiquitin Activating Enzyme (LdE1). The format is functional. The conditions noted are these: 30 µM.

For test [3], the target named is AMP-activated protein kinase, AMPK (Homo sapiens) (UniProt P54646+O43741+P54619+Q9UGJ0+Q9Y478+Q13131+Q9UGI9). As to the kind of experiment: AMP-dependent Kinase enzyme assay. An in vitro enzyme assay that detects ADP turnover that is directly proportional to AMPK activity. This uses naive AMPK that is activated during the assay with MK-8722. The format is functional. The conditions noted are these: 30 µM.

Test [4] has as its target Sialic acid-binding Ig-like lectin 9 (Homo sapiens) (UniProt Q9Y336). As to the kind of experiment: Hs-Siglec9 ALPHAscreen SOP 20170721. The conditions noted are these: 10 µM. For orientation: Bead proximity is the source of the signal in Alpha formats.
In the next test the test system is Trypanosoma cruzi. As to the kind of experiment: Trypanosoma cruzi phosphomannomutase and mannose-1-phosphate guanylyltransferase assay. The class given is functional. The conditions noted are these: 10 µM.
For test [5], the target named is T2, Arginase-2, mitochondrial (Homo sapiens) (UniProt P78540).
T2 sequence (whole entry): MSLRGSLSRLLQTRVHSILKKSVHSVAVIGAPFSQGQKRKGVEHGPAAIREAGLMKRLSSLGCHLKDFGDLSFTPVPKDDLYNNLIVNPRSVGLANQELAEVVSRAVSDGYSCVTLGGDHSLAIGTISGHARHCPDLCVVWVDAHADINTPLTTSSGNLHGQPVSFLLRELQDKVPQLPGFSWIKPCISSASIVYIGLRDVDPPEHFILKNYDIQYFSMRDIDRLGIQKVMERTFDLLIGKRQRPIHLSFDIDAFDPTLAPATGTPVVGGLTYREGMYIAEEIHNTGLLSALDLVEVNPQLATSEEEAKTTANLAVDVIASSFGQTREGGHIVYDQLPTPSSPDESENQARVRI
As to the kind of experiment: in vitro enzyme assay to detect the production of urea directly proportional to the activity of Arginase II. Note: in the data most compounds retested in dose-response had high values. The format is functional. The conditions noted are these: 33.3 µM.

Test [6] concerns the target T3, Proteasome subunit beta (Trypanosoma cruzi) (UniProt O96673).
T3 sequence (whole entry): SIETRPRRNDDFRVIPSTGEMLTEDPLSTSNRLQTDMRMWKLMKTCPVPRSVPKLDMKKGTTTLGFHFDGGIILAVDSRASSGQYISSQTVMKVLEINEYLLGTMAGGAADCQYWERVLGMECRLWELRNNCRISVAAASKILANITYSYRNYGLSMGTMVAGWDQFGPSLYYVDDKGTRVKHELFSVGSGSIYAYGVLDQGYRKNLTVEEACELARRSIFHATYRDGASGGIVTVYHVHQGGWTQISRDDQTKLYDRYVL
The test is described as follows: Trypanosoma cruzi proteasome chymotrypsin-like activity (TcProtChymo) assay. Note: in the data most compounds retested in dose-response had high values. The class given is functional. As to conditions: 9.37 µM.

For another test, the species on record is Homo sapiens. As to the kind of experiment: To identify inhibition of the IFN signalling (Jak-Stat) pathway via expression of an eGFP reporter gene under the control of an IFN-stimulated response element (ISRE) containing MxA promoter. As to conditions: 30 µM. The format is functional.
Test [7] addresses T4, Tyrosyl-tRNA synthetase, putative (Trypanosoma cruzi (strain CL Brener)) (UniProt Q4DSP6).
T4 sequence (whole entry): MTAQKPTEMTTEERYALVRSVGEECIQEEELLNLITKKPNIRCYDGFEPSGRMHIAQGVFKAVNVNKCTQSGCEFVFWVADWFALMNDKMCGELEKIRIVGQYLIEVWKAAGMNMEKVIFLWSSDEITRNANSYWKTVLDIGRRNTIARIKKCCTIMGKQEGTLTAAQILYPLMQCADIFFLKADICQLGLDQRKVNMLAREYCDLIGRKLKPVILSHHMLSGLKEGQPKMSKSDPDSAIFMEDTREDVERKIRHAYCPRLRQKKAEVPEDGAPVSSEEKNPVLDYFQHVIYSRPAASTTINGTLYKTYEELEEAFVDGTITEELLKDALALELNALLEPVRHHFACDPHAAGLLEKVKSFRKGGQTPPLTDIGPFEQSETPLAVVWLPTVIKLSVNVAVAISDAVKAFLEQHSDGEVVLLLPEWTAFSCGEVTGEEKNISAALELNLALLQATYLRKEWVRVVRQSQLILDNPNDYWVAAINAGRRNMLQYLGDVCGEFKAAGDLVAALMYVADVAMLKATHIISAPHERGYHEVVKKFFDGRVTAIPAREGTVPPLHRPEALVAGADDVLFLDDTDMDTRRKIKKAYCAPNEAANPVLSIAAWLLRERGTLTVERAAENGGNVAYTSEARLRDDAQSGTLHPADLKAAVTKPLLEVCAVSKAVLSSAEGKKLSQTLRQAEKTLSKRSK
The test is described as follows: Trypanosoma cruzi tyrosyl tRNA synthetase (TcYRS) _High Tyrosine SOP. Note: in the data most compounds retested in dose-response had high values. As to conditions: 30 µM. The class given is functional.

Test [8] deals with T4, Tyrosyl-tRNA synthetase, putative (Trypanosoma cruzi (strain CL Brener)). As to the kind of experiment: Trypanosoma cruzi tyrosyl tRNA synthetase (TcYRS) SOP. The class given is functional. The conditions noted are these: 30 µM.
For test [9], the target named is Chromo domain-containing protein 1 (Saccharomyces cerevisiae (strain ATCC 204508 / S288c) (Baker's yeast)) (UniProt P32657). The test is described as follows: ScCHD-1 Enzyme Inhibition Assay. Note: in the data most compounds retested in dose-response had high values. The format is functional. As to conditions: 30 µM.
Sequence of Chromo domain-containing protein 1 (Saccharomyces cerevisiae (strain ATCC 204508 / S288c) (Baker's yeast)) (P32657 whole entry, the tested form may be a part): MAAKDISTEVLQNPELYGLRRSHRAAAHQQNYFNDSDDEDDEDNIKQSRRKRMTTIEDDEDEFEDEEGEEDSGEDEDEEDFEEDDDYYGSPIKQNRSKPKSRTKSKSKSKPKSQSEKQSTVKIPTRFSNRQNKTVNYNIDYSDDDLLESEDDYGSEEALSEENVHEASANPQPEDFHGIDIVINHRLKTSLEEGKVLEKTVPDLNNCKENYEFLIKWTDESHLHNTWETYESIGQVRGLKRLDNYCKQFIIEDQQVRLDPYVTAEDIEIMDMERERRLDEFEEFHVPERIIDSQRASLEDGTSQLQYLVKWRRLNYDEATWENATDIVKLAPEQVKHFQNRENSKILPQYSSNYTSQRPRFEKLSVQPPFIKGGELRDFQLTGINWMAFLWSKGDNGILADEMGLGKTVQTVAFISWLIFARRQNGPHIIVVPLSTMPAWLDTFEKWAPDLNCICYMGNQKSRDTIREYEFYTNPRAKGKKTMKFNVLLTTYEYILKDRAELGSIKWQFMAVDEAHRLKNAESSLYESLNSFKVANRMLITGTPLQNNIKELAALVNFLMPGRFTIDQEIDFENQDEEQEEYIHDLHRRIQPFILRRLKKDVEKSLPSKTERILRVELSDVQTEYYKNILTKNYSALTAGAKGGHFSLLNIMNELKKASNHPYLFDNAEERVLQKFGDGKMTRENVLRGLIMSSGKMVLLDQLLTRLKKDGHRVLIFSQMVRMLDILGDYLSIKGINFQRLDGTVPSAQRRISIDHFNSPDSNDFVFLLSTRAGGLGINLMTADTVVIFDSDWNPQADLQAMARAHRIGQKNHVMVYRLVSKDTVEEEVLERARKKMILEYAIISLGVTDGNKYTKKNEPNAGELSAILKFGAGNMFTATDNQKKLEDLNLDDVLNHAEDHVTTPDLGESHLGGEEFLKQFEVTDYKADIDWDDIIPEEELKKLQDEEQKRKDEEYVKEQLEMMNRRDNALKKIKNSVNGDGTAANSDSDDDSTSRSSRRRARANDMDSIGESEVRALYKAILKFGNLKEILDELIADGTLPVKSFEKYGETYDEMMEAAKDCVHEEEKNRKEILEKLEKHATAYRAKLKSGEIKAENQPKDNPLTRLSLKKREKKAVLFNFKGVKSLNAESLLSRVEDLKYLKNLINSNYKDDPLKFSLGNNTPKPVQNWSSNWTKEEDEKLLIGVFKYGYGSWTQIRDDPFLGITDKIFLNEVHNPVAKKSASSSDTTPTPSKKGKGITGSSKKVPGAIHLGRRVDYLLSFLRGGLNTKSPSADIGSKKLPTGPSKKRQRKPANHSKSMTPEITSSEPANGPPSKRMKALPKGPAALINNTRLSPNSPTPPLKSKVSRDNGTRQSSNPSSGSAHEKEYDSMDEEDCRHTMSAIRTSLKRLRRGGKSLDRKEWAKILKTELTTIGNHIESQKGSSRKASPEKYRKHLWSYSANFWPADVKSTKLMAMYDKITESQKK

The text below walks through data of ChEMBL document CHEMBL3988442, “University of Dundee, Small-Polar-MMV Screening Library” (2021).

For some of these results: Potency and affinity values are given separately.

Sequence of Sialic acid-binding Ig-like lectin 9 (Homo sapiens) (Q9Y336 whole entry): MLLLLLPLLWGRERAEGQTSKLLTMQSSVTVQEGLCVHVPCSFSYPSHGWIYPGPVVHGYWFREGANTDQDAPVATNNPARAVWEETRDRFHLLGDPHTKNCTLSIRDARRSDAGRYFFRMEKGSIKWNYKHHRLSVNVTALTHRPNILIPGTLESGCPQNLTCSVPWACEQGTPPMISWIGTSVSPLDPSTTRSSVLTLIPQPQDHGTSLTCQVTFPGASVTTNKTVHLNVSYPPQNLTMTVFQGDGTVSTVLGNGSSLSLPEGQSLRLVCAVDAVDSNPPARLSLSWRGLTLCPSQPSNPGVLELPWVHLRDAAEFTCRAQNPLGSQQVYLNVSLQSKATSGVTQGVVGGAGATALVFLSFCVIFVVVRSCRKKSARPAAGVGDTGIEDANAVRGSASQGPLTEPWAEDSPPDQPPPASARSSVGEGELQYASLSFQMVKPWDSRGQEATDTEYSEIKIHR
Sequence of Protein translocase subunit SecA (Escherichia coli (strain K12)) (P10408 whole entry): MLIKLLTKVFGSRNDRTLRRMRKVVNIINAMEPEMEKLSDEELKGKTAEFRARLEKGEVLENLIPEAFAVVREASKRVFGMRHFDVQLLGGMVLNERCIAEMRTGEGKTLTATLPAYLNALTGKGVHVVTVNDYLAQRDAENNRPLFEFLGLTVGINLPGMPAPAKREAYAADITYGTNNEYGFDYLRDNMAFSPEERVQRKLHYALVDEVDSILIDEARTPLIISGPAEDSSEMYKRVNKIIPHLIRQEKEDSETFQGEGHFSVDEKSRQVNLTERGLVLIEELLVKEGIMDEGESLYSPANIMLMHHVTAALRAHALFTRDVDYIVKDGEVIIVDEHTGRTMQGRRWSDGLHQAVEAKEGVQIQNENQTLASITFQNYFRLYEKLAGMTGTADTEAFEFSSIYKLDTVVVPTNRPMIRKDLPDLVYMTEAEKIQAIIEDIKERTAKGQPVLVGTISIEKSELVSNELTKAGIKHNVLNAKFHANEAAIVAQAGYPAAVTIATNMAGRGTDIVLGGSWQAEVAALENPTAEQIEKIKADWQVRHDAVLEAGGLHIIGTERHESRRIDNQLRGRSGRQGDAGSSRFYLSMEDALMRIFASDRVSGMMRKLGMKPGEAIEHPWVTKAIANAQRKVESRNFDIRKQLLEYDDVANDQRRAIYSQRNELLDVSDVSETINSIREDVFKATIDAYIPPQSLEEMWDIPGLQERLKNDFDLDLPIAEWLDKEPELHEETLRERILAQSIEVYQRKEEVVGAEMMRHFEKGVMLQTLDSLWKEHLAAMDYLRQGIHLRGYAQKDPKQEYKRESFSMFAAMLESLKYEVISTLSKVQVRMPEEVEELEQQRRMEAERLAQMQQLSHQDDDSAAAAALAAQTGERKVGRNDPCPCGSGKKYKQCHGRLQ

For `Clc1cc(CN2CCCC2Cn2cncn2)c2ncccc2c1` (stereo not drawn), the Percent Effect was -4.67% in test [1]; 2.7% in test [2]; -1.32% in [3]; -0.586% in test [4]; -2.88% with Trypanosoma cruzi; -12.4% in test [5]. The Percent Effect in test [6] was 3.95%; in the test listed under Homo sapiens, -0.129%; in test [7] it was 2.97%; in test [8], 6.1%; in test [9], -2.39%.
Take `CN(C)c1ccc(C(=O)N2CCN(C(=O)N3CCCCC3)CC2)nn1`: the Percent Effect in test [1] is -6.05%; in [2] it was 7.79%; in test [3] it was 4.21%; in test [4], 10.5%; in the test on Trypanosoma cruzi it was 5.8%; in [5], -3.92%. The Percent Effect in test [6] was 4.56%; in the test filed under Homo sapiens, 3.45%; in test [7], 0%; in test [8], 7.32%; in [9], -13.4%.
For `Cc1ccc(C(=O)NCCCNS(C)(=O)=O)cc1-n1cccc1`, the Percent Effect is -3.12% in test [1]; 13.2% in [2]; 12.3% in test [3]; -1.07% in [4]; 3.99% in the test on Trypanosoma cruzi; 9.47% in test [5]. Moreover, the Percent Effect in test [6] was 15.2%; in the test listed under Homo sapiens it was 9.99%; in [7], 6.38%; in test [8] it was 10.4%; in [9], -5.78%.
For `CC(C)c1nnc2n1CCN(C(=O)c1ccc(-n3cnnc3)cc1)C2`, the Percent Effect in test [1] is -9.19%; in test [2], -10.4%; in test [3] it was -7.99%; in [4], -9.83%; with Trypanosoma cruzi, 8.13%; in [5] it was -7.79%. Moreover, the Percent Effect is 13.5% in test [6]; 0.957% in the test filed under Homo sapiens; 5.71% in [7]; 18.8% in test [8]; -23.7% in [9].
As to `c1ccc(N2CCCC3(COCCN(c4nccs4)C3)C2)nc1` (stereo not drawn), the Percent Effect was 0.192% in test [1]; 0% in [2]; -5.45% in test [3]; 16.4% in test [4]; 11.7% in the test on Trypanosoma cruzi; 0.399% in test [5]. Besides, the Percent Effect in test [6] worked out at 16%; in the test listed under Homo sapiens it was 31.6%; in test [7], 16.7%; in test [8], 23.5%; in test [9], 10.7%.
As for `CCCNC(=O)Cn1nc(C(C)C)c2cnn(C(C)(C)C)c2c1=O`, the Percent Effect in test [1] is -3.37%; in [2], 5.48%; in [3], -13.9%; in test [4] it was 4.27%; in the test with Trypanosoma cruzi it was -0.392%; in test [5], 2.27%. Besides, the Percent Effect in [6] is 16.1%; in the test filed under Homo sapiens, 5.42%; in test [7] it was 8.6%; in [8] it was 15%; in test [9], -5.95%.
As for `Cc1nc(CN2CCCC(Cn3cc(CCO)nn3)C2)c[nH]1` (stereo not drawn), the Percent Effect was -1.16% in test [1]; 0% in test [2]; -4.62% in [3]; 20.6% in test [4]; 5.21% in the test with Trypanosoma cruzi; 0.952% in test [5]. Further, the Percent Effect in test [6] was 5.17%; in the test filed under Homo sapiens it was -10.1%; in test [7] it was 1.59%; in test [8] it was 9.76%; in [9], -7.08%.
Consider `CCc1nc(CN2CCCN(C(=O)C(C)n3ccnc3)CC2)cs1` (stereo not drawn), for which the Percent Effect is -2.92% in test [1]; 5.2% in test [2]; 3.99% in [3]; 3.63% in test [4]; 3.75% with Trypanosoma cruzi; -5.69% in [5]. Further, the Percent Effect in [6] is 21.1%; in the test listed under Homo sapiens, -7.97%; in test [7], 5.83%; in test [8] it was 9.76%; in [9], -4.4%.
